Most compounds without a hit are left out; they make up all but 10% or so of the library.
Insulin prom inh: TRM-6 insulin promoter activity inhibition | inhibition, % at 2 µM | 130,000 tested, 0.9% active | AID 1273 | TRM-6 cells (human fetal islet line), insulin promoter-eGFP reporter, imaging; reporter expression induced with tamoxifen;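 active = inhibition above the mean plus 3 SD, with well images judged a real hit on visual review, cut at about 60% in these data, passing the limit was not always enough; inconclusive = inhibition over the cutoff but images rejected on review; inactive = inhibition not above the cutoff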
p97 ATPase inh: inhibitors of human p97 ATPase | recombinant p97 ATPase, Kinase-Glo ATP luminescence, 3 h | inhibition, % at 8 µM | 220,000 tested, 0.42% active | AID 1481; in the data active = inhibition above about 15%
bCat KO growth: beta-catenin-lacking colon tumor cell growth suppression; HCT116 beta-catenin knockout viability, CellTiter-Glo, 60 h; active compounds read low; 140,000 tested, 1.5% active; viability, % at 10 µM; AID 818;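 active = viability at or under a set limit, the compound median less 4 SD, cut at about 6% in these data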
ROMK primary: modulates human ROMK potassium channel activity. 130,000 tested, 2% active. B-score at 10 µM. Tet-inducible ROMK, thallium flux fluorescence; actives lie on both sides. P48048;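 active = signal ratio slope over the read window, or its plate-corrected B-score, at least 3 SD from the plate mean, either direction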;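 note: B-score of the F/F0 ratio slope over 7 to 12 s after thallium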
Target sequence (P48048 whole entry, looked up): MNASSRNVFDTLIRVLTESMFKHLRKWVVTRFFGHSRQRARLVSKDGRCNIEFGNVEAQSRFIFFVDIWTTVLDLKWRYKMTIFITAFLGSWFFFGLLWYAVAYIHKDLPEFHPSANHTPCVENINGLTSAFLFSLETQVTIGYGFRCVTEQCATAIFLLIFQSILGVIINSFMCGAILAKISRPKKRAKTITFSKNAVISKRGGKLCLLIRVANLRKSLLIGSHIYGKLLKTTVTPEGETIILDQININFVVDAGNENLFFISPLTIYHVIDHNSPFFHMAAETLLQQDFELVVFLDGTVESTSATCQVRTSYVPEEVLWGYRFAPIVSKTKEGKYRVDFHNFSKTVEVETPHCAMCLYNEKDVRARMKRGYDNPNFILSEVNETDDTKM
PTEN del growth: PTEN-deleted cell growth suppression | HCT116 PTEN-null viability, CellTiter-Glo, 60 h; active compounds read low | viability, % at 10 µM | 140,000 tested, 1.2% active;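 active = viability at or below a set limit, 4 SD under the median of all tested compounds, cut at about 3.7% in these data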;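 note: PTEN knockout HCT116 line with beta catenin targeted HCT116 as companion control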
L major viab: reduces viability of Leishmania major promastigotes. resazurin fluorescence viability. 200,000 tested, 9% active. inhibition, % at 10 µM; in the data active = inhibition above about 50%;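 note: promastigotes grown with compound for 44 hours at 28 °C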
ROMK retest: confirmation of human ROMK potassium channel modulators; 3,000 tested, 54% active; ROMK thallium flux, fluorescence ratio; active compounds read low; shares compounds with ROMK primary; normalized thallium flux (F/F0 slope) at 10 µM;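 active = Flux at 10 µM at least 3 SD below or above vehicle control mean in one or both replicates; inconclusive = no clear call, values can overlap the other calls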
A number is an active result; i = inactive; ? = inconclusive; nt = no result given.

SMILES | Insulin prom inh | p97 ATPase inh | bCat KO growth | ROMK primary | PTEN del growth | L major viab | ROMK retest
O=C(Cc1ccc(F)cc1)Nc1ccc(S(=O)(=O)N2CCCCC2)cc1 | nt | i | nt | i | nt | i | nt
CCn1nc(C(=O)OCc2cccc(S(=O)(=O)N(C)C)c2)c2ccccc2c1=O | nt | i | nt | nt | nt | nt | ?
COc1ccc(CNS(=O)(=O)c2cc(OCC(N)=O)c(C)cc2Cl)cc1 | i | i | i | nt | i | i | nt
CCCS(=O)(=O)c1c(S(=O)(=O)CCC)c2cnccn2c1C(=O)c1ccc(CC)cc1 | i | i | i | -4.1 | i | i | 0.066
Cc1cc(NC(=O)CCC(=O)N(c2cccnc2)C(C(=O)NC2CCCC2)c2ccccc2)no1 (centres undefined) | i | i | i | nt | i | i | nt
Cc1ccc(Nc2ccc(NCc3ccccc3)nn2)cc1C | nt | i | i | i | i | i | nt
Cc1ccc(S(=O)(=O)N2CCCCC2)cc1NC(=O)COC(=O)Cc1cccc(C(F)(F)F)c1 | i | i | i | -4 | i | i | 0.0633
CN1CCN(CCOc2cccc(Cl)c2)CC1 | i | i | i | nt | i | i | nt
O=C(c1ccc(Cl)c(S(=O)(=O)N2CCOCC2)c1)N1CCN(Cc2ccccc2)CC1 | i | i | i | i | i | i | nt
CN1\C(=C/C=C/C=C/C=[N+](C)C)C(C)(C)c2ccccc21 | i | i | nt | -3.59 | nt | 97.5 | 0.0513
Cc1ccc(C)c(NC(=O)C2CCCN2S(=O)(=O)c2ccc3c(c2)n(C)c(=O)c(=O)n3C)c1 (centres undefined) | i | i | i | i | i | i | nt
CC(=O)Nc1cccc2c1C(=O)N(c1ccc(C)cc1)C2=O | i | i | i | -2.7 | i | i | i
O=C1/C(=C/c2ccc(N3CCOCC3)o2)SC(=Nc2ccccc2)N1CCc1c[nH]c2ccccc12 | nt | i | 1.4 | nt | 1.4 | 99.9 | 0.0588
NC(=O)CSc1nnc(-c2cc(-c3ccc(Cl)cc3)nc3ccccc23)o1 | nt | i | nt | i | nt | i | nt
Cn1cc(C(=O)N/N=C/c2cccc([N+](=O)[O-])c2)c2ccccc21 | nt | i | nt | i | nt | nt | nt
O=C(COc1ccc(Br)cc1)N/N=C1/SCC(=O)N1Cc1ccco1 | nt | i | nt | i | nt | i | nt
O=C(Nc1ccnc(-c2cccnc2)n1)c1cccs1 | nt | i | nt | i | nt | i | nt
CCc1[nH]nc2c1C(c1ccsc1)C(C#N)=C(N)O2 (centres undefined) | i | i | i | -4.3 | i | i | 0.063
Cc1cccc(NC(=S)N2CCCCCC2)c1 | i | i | i | i | i | i | nt
NC(=O)C1CCN(Cc2nc3cc(C(F)(F)F)ccc3c(=O)[nH]2)CC1 | nt | i | nt | nt | nt | nt | nt
COc1ccc(CCN=c2c([N+](=O)[O-])nn(-c3cccc(C)c3)n2O)cc1OC | nt | i | nt | i | nt | i | nt
COc1ccccc1/C=N/NC(=O)CC(=O)Nc1ccc(Cl)c(Cl)c1 | nt | i | i | -3.8 | i | i | i
S=C(NCCN1CCOCC1)Nc1ccc(Cl)cc1 | i | i | i | nt | i | i | nt
CCOC(=O)c1c(C)n(C)c2ccc(OCC(O)Cn3nc(C)cc3C)cc12 (centres undefined) | i | i | i | nt | i | 86 | 0.067
COc1ccc(S(=O)NC2CCCCC2)c(OC)c1C (centres undefined) | i | i | i | nt | i | i | i
SMILES | Insulin prom inh | p97 ATPase inh | bCat KO growth | ROMK primary | PTEN del growth | L major viab | ROMK retest
CCN(CC)c1ccc(/C=c2\sc3nc4ccccc4n3c2=O)c(O)c1 | i | i | nt | -4.8 | nt | i | 0.03
O=C(C[n+]1cccc(CNC(=O)c2ccc(OC(F)F)cc2)c1)Nc1cccc(C(F)(F)F)c1 | i | i | i | -3.06 | i | i | 0.0529
COc1ccccc1N1C(=O)c2ccc(C(=O)Nc3nccs3)cc2C1=O | i | i | nt | i | nt | i | nt
O=C(CSc1n[nH]c(-c2ccccc2Br)n1)NCCN1C(=O)CSC1=O | i | i | i | i | i | i | nt
O=C(Nc1ccc(Oc2cccc(C(F)(F)F)c2)nc1)c1ccccc1 | nt | i | nt | nt | nt | nt | nt
COc1ccc(-c2cc(C(=O)Nc3cc(S(=O)(=O)N4CCOCC4)ccc3N3CCOCC3)c3ccccc3n2)cc1 | nt | i | nt | 1.77 | nt | 65.0 | 0.0648
CSc1sc(C(=O)N(C)C)c2c1S(=O)(=O)N(C)c1ccccc1-2 | nt | i | nt | nt | nt | nt | nt
O=C(Nc1ccc2nc(-c3ccc4nc[nH]c4c3)[nH]c2c1)c1cccs1 | i | i | i | nt | i | i | nt
Cc1cc(NC(=O)CSc2n[nH]c(N)n2)no1 | i | i | nt | i | nt | i | nt
Nc1nc(NCc2ccco2)nc(N2CCCCCC2)c1[N+](=O)[O-] | i | i | i | nt | i | i | 0.0622
COc1cc([N+](=O)[O-])cc(/C=N/NC(=O)CC#N)c1O | nt | i | nt | i | nt | i | nt
CCCN(Cc1ccccc1)C(=S)Nc1cccc(C)c1C | nt | i | nt | i | nt | i | nt
Cc1nc2c(C)cccc2c2c1CCN2c1ccccc1F | nt | i | nt | i | nt | nt | nt
COc1ccc(C2c3[nH]c4ccccc4c3CCN2C(=O)c2cc3ncccn3n2)c(F)c1 (centres undefined) | i | i | nt | i | nt | i | nt
Cc1ccn2c(-c3csc(NCc4ccccc4)n3)c(C)nc2c1 | i | i | i | -4.68 | i | i | 0.06
Cc1nc(CC(=O)c2ccc(O)c(C)c2O)cs1 | nt | i | nt | nt | nt | nt | nt
CCOC(=O)CN1N=C(/C=C/c2ccc(C)cc2)CCC1=O | i | i | i | nt | i | i | nt
C=CCNC(=O)/C(C#N)=C\c1cc(Cl)c(OCC)c(OC)c1 | i | i | i | -2.94 | i | 85.5 | 0.044
CCCCCOC(=O)NC1CCS(=O)(=O)C1 (centres undefined) | i | i | nt | i | nt | i | nt
O=C(Cn1nc(-c2ccccc2)c2ccccc2c1=O)Nc1ccc(O)cc1 | nt | i | nt | nt | nt | nt | nt
Nc1ccc(CN2CCOCC2)cc1 | i | i | nt | nt | nt | i | nt
O=C(/C=C/c1ccco1)Nc1ccccn1 | i | i | i | 1.79 | i | i | i
COc1ccc2[nH]c(=O)c(C(c3nnnn3C3CCCCC3)N3CCN(C)CC3)cc2c1 (centres undefined) | i | i | i | i | i | i | nt
Cc1cc(Sc2ncnc(N)c2[N+](=O)[O-])ncn1 | nt | i | nt | -0.967 | nt | i | i
COC(=O)C1=C(C)N(Cc2ccco2)C(=O)/C1=C\c1ccc(N(C)C)cc1 | i | i | i | i | i | i | nt
SMILES | Insulin prom inh | p97 ATPase inh | bCat KO growth | ROMK primary | PTEN del growth | L major viab | ROMK retest
CCn1c(CNc2cccc(Cl)c2)nnc1SCC(=O)OC1CCCCC1 | nt | i | i | nt | i | i | 0.0621
Cn1c(C(=O)NCCN2CCc3ccccc3C2)cc2c(=O)n(C)c3ccccc3c21 | nt | i | i | nt | i | i | ?
CC(C)NC(=O)c1ccccc1NC(=O)/C=C/c1cccc([N+](=O)[O-])c1 | i | i | i | i | i | i | nt
Cc1ccc(NC(=O)/C=C/c2ccco2)nc1 | i | i | i | 4.53 | i | i | i
Cc1ccc(NC(=O)c2ccc3c(c2)[nH]c(=O)n3C(C)C)cc1 | nt | i | nt | 2.9 | nt | i | i
O=c1oc(/C=C/c2ccccc2)nc2sc3c(c12)CCC3 | i | i | i | -3.67 | i | i | 0.0446
Cc1sc2cc3c(c(C(=O)c4ccccc4)[n+]2c1C)-c1cccc2cccc-3c12 | i | i | 2.2 | -3.1 | 2.1 | 100 | 0.055

Assay outcomes deposited in PubChem BioAssay by several laboratories.
